# Test results as given in PubChem BioAssay (NCATS).
# Inconclusive results are not listed. Calls of active or inactive are those of the source. Unless noted, calls come from the whole dose curve; as a rule, active = well fitted curve in the direction sought with a large enough effect; inconclusive = small, poorly fitted or top-dose-only effect, or another doubt; inactive = no such curve, though single readings can be large; an effect the other way counts as inactive or inconclusive.
# What was measured:
# [1] = qHTS Assay for Identification of Small Molecule Inducers of Hypoxia Response (AID 2120; active = well fitted curve in the direction sought with a large enough effect in the signal ratio, with a control signal flat, not every such curve was filed as active; the % refers to the signal ratio)
# How it was run: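 ME-180 HRE-bla cells plated in Opti-MEM/0.5% dialyzed FBS, rested 4-5 h, then dosed with compound titrations by pin tool. After 17 h at 37 degrees C, CCF4 dye loaded 2.5 h at RT; 460/530 nm ratio gave %Activity and AC50.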
# [2] = biological target: DNA repair nuclease/redox regulator APEX1 (Homo sapiens) (UniProt P27695); test: qHTS Validation Assay for Inhibitors of the Human Apurinic/apyrimidinic Endonuclease 1 (APE1) (AID 1705;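 note: TAMRA fluorescence gain over two minutes as APE1 cuts a quenched THF abasic duplex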)
# How it was run: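 Activity read as rising fluorescence (598 nm emission, 525 nm excitation) from incision of a TAMRA/BHQ-2 duplex carrying a THF abasic site (50 nM). Compound and enzyme sat 15 min at RT before substrate start; signal change between first and third 60-s reads.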
# [3] = biological target: Endonuclease 4 (Escherichia coli (strain K12)) (UniProt P0A6C1); test: Counterscreen for APE1 Inhibitors: qHTS Validation Assay for Inhibitors of Endonuclease IV (AID 1708)
# How it was run: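 qHTS concentration-response format; LOPAC1280 tested under APE1-screen conditions. 2 nM enzyme, 15 min compound preincubation at RT, then 50 nM TAMRA/BHQ-2 abasic substrate; kinetic fluorescence read, three reads at 60 s intervals.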
# [4] = qHTS Assay for Modulators of Human Peripheral Myelin Protein 22 (PMP22) Expression/Activity (AID 1967; active = well fitted curve in the direction sought with a large enough effect in the signal ratio; the % refers to the signal ratio)
# How it was run: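 Readout is the corrected green/red luminescence ratio after 24 h compound exposure, normalised to untreated cells (0%). Engineered MSC80 mouse Schwann cells express green luciferase from the mouse Pmp22 promoter and red luciferase from EF-alpha as internal control.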
# [5] = biological target: Ferritin light chain (Equus caballus) (UniProt P02791); test: qHTS Validation Assay for Identification of Novel General Anesthetics (AID 2323)
# How it was run: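 Competitive displacement of the profluorescent anesthetic 1-AMA (50% saturated, PBS) from 10 uM apoferritin, 10 min, room temperature. Activity is normalized 380/535 nm fluorescence; concentration-response fitted with a four-parameter Hill equation.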
# [6] = biological target: ATP-dependent DNA helicase Q1 (Homo sapiens) (UniProt P46063); test: qHTS Validation Assay for Inhibitors of RecQ-Like Dna Helicase 1 (RECQ1) (AID 2353)
# How it was run: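 50 nM RECQ1T1 preincubated 15 min with compound in Tris pH 8.0 buffer with MgCl2, DTT, Tween-20 and 2.5 ug/ml poly(dI-dC); started with 200 nM TAMRA/BHQ-2 forked duplex and 2 mM ATP. Unwinding read as fluorescence (525/598 nm), two reads 2 h apart.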
# [7] = Cytometric Cell-Based qHTS for Inhibitors of the mTORC1 Signaling Pathway in MEF (Tsc2-/-, p53-/-) Cells (AID 2660);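 note: percent of cells above a phospho-rpS6 to PI ratio cutoff in each well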
# How it was run: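 Tsc2-/-, p53-/- MEFs (empty vector) exposed to compound 24 h at 37 C, fixed, stained with Alexa-488 anti-phospho-rpS6 Ser235/236 and propidium iodide. Acumen laser scanning; phospho-S6/PI ratio thresholded against 7.5 nM rapamycin, reported as % positive cells.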
# [8] = High Content Imaging Cell-Based qHTS for Inhibitors of the mTORC1 Signaling Pathway in MEF (Tsc2-/-, p53-/-) Cells (AID 2666); conditions: at 38.3 µM (top of the series);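 note: percent of cells scored positive for phospho-rpS6 Ser235/236 immunostaining by imaging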
# How it was run: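 Cells were plated, dosed with compound after 24 hrs, and incubated another 24 hrs at 37 degree Celsius. Fixed cells were immunostained for phospho-rpS6 Ser235/236 and counterstained, and the normalized signal was scored as % active cells against rapamycin and DMSO controls.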
# [9] = High Content Imaging Cell-Based qHTS for Inhibitors of the mTORC1 Signaling Pathway in MEF Cells (AID 2667);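 note: Tsc2-/- p53-/- MEFs stably re-expressing wild-type Tsc2 exposed 24 h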
# How it was run: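 Immunofluorescence for rpS6 phosphorylation in MEFs of Tsc2-/-, p53-/- background rescued with WT Tsc2. Compound exposure lasted 24 hrs. Inhibition was scored against rapamycin-treated control wells.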
# [10] = biological target: RecQ-like DNA helicase BLM (Homo sapiens) (UniProt P54132); test: qHTS Validation Assay for Inhibitors of Bloom's syndrome helicase (BLM) (AID 2364)
# How it was run: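 Forked 20-bp duplex substrate (200 nM, TAMRA/BHQ-2) plus 2 mM ATP added after 15 min compound preincubation with 50 nM enzyme, pH 8.0, poly(dI-dC) 2.5 ug/ml. Strand separation followed by fluorescence (525/598 nm) over 2 h, normalized to enzyme-free and DMSO controls.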
# ATP-dependent DNA helicase Q1 (Homo sapiens), sequence (P46063 whole entry, looked up): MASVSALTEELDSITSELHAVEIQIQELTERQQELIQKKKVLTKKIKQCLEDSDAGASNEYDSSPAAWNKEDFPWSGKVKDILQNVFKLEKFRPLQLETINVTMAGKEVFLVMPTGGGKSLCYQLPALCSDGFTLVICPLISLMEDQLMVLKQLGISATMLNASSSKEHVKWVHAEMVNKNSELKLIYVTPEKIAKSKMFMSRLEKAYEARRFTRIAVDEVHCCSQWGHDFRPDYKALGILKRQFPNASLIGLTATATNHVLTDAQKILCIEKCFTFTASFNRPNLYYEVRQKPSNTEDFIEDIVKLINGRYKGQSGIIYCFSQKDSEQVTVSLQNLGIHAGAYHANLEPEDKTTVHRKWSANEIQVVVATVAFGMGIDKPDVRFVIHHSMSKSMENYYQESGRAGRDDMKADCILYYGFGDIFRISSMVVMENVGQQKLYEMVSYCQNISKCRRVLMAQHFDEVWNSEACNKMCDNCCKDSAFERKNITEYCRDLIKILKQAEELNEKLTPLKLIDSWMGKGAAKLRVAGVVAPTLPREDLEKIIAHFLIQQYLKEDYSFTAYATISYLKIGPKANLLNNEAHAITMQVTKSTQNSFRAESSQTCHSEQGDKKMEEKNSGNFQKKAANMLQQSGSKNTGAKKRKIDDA
# DNA repair nuclease/redox regulator APEX1 (Homo sapiens), sequence (P27695 whole entry, looked up): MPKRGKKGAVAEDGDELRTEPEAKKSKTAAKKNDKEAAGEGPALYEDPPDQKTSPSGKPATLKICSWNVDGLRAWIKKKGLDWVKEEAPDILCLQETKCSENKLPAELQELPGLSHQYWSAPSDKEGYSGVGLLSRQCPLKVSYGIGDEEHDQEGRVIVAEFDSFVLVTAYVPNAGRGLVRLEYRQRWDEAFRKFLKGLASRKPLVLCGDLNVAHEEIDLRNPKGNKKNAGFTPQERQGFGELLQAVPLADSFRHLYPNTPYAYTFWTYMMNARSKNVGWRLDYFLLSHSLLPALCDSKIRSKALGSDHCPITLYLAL
# RecQ-like DNA helicase BLM (Homo sapiens), sequence (P54132 whole entry, looked up): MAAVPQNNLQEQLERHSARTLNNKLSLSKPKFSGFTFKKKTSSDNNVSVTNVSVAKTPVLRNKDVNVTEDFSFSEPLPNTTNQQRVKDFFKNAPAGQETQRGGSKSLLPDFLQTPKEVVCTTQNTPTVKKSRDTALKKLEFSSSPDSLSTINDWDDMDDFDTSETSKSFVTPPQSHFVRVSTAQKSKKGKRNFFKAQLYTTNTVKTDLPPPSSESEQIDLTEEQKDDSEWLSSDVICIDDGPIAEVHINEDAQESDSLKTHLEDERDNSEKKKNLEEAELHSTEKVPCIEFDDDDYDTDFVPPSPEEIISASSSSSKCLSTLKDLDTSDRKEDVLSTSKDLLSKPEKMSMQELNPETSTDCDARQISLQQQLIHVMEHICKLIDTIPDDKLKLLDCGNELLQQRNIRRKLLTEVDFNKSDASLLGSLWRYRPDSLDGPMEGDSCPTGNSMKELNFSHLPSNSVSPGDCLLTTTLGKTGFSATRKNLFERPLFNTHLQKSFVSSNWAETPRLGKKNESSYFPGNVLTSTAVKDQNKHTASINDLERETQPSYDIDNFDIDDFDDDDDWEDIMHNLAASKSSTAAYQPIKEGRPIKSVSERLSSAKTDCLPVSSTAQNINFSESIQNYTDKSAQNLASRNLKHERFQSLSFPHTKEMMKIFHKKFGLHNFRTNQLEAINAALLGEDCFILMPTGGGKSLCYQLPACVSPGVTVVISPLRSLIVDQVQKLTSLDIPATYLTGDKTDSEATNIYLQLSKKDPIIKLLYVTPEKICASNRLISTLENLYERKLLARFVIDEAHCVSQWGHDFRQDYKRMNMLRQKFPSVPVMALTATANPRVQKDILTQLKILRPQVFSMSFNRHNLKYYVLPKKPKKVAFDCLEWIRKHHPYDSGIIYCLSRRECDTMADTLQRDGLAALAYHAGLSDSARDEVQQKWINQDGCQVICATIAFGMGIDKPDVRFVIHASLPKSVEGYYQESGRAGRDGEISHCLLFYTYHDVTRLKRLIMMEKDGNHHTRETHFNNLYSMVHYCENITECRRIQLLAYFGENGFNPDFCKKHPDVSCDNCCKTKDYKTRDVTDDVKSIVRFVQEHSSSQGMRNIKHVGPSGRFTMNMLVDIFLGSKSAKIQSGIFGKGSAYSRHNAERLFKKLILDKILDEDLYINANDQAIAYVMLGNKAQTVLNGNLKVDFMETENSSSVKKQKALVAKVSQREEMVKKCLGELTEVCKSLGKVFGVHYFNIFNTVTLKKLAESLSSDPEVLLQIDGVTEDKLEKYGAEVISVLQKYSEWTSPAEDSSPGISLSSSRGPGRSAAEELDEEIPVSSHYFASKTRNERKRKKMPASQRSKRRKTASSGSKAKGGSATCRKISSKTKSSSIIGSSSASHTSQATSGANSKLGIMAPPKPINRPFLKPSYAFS
# Ferritin light chain (Equus caballus), sequence (P02791 2-175 limits assumed): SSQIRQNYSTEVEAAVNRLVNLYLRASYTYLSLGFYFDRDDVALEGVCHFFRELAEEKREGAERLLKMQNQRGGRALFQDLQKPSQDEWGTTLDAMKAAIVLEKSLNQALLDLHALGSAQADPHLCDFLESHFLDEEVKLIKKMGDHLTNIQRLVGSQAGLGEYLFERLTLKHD
structure (smiles),measurement,setting,value
CCCCCCCCCC(=O)O,outcome,[1],inactive
NCCCC(=O)O,outcome,[2],inactive
same,outcome,[3],inactive
same,outcome,[4],inactive
same,outcome,[5],inactive
same,outcome,[6],inactive
same,outcome,[7],inactive
same,outcome,[8],inactive
same,outcome,[9],inactive
C=Cc1ccccc1,outcome,[1],inactive
CN(C)Cc1ccccc1,outcome,[1],inactive
COC(C)=O,outcome,[1],inactive
O=C(O)CC(O)(CC(=O)O)C(=O)O,outcome,[1],inactive
CN[C@H]1CC[C@@H](c2ccc(Cl)c(Cl)c2)c2ccccc21,outcome,[2],inactive
same,outcome,[3],inactive
same,outcome,[6],inactive
same,outcome,[10],inactive
